Assays:
Assay in all cases: DAPPL (digital affinity profiling via proximity ligation, sequencing); 10 mM Tris-HCl pH 7.5, 50 mM NaCl, 1 mM DTT, 4% glycerol, room temperature, 30 min; GST-TFs on glutathione beads, 16-mer random dsDNA library, 0.1% formaldehyde crosslink after washing; high values mean tight binding
Conditions in all cases: protein: recombinant; tags: N-terminal GST; dsDNA, one strand shown
[1] = biological target: T1, ELK4 (Homo sapiens, UniProt P28324-2 1-405)
T1 sequence: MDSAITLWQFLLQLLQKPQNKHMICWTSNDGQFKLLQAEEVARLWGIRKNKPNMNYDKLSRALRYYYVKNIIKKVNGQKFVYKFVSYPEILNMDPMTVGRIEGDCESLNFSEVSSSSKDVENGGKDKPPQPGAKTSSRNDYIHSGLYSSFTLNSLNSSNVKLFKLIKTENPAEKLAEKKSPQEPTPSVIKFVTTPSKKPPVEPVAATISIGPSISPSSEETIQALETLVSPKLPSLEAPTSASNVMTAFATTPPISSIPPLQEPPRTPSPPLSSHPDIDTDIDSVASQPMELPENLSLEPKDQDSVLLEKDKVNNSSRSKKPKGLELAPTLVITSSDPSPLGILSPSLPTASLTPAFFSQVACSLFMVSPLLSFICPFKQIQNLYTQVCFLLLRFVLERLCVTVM
Method in brief: (§1)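 Yeast served to express human transcription factors as GST fusions, which were then captured on glutathione beads and labelled with DNA barcodes. Pooled with a tag-only sample, they were incubated with 200 nmole of a 16-mer random double-stranded DNA library for 30 min at room temperature in Tris/NaCl/DTT/glycerol buffer, washed, crosslinked with 0.1% formaldehyde, ligated by proximity, amplified by PCR and sequenced. Dividing each hexamer's read frequency for a factor by its frequency for the tag-only sample gives the binding signal.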

[2] = biological target: T2, ETV2 (Homo sapiens, UniProt O00321 1-342)
T2 sequence: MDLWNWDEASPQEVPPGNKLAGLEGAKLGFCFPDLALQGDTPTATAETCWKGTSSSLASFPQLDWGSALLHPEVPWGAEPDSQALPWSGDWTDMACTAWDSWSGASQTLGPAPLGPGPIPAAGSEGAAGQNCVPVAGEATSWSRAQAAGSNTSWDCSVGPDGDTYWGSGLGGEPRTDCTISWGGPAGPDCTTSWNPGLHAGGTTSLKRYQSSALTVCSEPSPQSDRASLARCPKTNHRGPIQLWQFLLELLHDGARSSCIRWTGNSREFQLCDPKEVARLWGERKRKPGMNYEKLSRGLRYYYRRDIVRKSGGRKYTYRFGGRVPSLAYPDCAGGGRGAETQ
Method in brief: as §1

[3] = biological target: T3, ELF3 (Homo sapiens, UniProt P78545 1-371)
T3 sequence: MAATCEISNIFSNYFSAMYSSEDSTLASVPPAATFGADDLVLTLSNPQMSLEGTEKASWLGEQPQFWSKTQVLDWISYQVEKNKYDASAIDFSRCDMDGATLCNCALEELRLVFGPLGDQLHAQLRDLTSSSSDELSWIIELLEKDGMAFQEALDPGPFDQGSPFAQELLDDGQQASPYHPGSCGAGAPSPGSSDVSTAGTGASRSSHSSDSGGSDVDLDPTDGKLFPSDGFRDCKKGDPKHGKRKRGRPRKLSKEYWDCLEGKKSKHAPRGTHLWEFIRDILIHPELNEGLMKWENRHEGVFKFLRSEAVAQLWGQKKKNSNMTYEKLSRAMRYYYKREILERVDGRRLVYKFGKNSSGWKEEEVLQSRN
Method in brief: as §1

[4] = biological target: ETV1 (Homo sapiens, UniProt P50549 1-477)
Method in brief: as §1

[5] = biological target: T4, ERF (Homo sapiens, UniProt P50548 1-548)
T4 sequence: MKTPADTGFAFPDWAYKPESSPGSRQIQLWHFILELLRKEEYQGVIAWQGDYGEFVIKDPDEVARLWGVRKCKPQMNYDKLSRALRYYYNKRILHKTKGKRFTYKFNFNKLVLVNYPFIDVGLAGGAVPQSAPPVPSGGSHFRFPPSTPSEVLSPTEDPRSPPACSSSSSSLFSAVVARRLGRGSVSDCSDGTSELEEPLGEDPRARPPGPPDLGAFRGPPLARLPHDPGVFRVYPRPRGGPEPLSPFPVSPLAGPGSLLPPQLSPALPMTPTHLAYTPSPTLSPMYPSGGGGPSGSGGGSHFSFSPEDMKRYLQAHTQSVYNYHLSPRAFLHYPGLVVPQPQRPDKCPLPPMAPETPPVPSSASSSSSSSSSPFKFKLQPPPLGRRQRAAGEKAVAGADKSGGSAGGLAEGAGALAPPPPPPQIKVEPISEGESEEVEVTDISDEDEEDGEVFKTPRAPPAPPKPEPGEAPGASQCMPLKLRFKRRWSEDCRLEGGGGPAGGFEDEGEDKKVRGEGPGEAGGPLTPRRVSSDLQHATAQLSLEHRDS
Method in brief: as §1

[6] = biological target: T5, ETV3L (Homo sapiens, UniProt Q6ZN32 1-361)
T5 sequence: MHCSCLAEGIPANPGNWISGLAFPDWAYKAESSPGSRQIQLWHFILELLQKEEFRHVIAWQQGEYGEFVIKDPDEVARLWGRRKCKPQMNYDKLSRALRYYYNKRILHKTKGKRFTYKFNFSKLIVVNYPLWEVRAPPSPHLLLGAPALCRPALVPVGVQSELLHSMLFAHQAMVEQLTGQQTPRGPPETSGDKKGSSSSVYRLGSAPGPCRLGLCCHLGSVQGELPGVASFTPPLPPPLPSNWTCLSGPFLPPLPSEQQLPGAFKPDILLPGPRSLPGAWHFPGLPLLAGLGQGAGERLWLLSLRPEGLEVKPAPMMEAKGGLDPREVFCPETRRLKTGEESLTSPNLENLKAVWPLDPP
Method in brief: as §1

[7] = biological target: T6, ETS2 (Homo sapiens, UniProt P15036 1-469)
T6 sequence: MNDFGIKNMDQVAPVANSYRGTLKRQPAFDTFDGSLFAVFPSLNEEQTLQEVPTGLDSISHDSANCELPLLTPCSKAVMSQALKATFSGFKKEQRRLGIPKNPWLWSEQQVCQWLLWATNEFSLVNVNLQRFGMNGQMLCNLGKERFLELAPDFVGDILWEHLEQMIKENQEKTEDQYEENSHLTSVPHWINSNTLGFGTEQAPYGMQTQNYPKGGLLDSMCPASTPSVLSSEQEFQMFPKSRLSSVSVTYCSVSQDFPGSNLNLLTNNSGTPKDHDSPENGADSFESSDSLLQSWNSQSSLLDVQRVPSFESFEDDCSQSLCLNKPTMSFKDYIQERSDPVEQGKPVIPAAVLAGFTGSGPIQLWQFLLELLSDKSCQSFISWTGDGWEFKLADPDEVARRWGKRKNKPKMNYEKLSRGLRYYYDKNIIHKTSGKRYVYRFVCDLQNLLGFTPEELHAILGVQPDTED
Method in brief: as §1

[8] = biological target: T7, ETV7 (Homo sapiens, UniProt Q9Y603 1-341)
T7 sequence: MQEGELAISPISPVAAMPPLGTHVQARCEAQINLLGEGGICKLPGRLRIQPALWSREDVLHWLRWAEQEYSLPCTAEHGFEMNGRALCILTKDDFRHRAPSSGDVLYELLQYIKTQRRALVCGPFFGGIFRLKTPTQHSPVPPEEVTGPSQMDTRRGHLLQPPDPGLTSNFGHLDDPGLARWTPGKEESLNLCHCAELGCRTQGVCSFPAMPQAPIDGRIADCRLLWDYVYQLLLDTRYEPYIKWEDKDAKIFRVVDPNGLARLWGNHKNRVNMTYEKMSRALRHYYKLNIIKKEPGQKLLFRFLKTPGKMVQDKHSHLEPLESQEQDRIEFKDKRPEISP
Method in brief: as §1

[9] = biological target: T8, ETV3 (Homo sapiens, UniProt P41162-2 1-143)
T8 sequence: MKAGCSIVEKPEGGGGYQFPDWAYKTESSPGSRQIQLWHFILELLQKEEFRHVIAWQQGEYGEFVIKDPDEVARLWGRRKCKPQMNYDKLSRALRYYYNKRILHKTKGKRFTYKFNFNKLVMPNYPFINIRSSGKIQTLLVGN
Method in brief: as §1

[10] = biological target: ETV6 (Homo sapiens, UniProt P41212 1-452)
Method in brief: as §1

Chain of ETV6 (P41212 whole entry): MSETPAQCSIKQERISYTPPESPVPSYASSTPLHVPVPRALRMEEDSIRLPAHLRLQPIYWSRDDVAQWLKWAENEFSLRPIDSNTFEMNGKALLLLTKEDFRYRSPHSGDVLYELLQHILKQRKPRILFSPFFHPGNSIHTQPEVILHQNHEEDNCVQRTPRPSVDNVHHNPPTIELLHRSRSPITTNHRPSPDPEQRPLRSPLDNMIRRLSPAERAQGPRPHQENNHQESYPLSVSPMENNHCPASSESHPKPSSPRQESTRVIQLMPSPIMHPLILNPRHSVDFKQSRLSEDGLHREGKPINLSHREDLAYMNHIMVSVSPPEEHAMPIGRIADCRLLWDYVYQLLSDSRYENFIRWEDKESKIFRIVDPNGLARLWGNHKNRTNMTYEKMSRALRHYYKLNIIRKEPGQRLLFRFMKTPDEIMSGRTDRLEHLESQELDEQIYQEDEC
Chain of ETV1 (P50549 whole entry): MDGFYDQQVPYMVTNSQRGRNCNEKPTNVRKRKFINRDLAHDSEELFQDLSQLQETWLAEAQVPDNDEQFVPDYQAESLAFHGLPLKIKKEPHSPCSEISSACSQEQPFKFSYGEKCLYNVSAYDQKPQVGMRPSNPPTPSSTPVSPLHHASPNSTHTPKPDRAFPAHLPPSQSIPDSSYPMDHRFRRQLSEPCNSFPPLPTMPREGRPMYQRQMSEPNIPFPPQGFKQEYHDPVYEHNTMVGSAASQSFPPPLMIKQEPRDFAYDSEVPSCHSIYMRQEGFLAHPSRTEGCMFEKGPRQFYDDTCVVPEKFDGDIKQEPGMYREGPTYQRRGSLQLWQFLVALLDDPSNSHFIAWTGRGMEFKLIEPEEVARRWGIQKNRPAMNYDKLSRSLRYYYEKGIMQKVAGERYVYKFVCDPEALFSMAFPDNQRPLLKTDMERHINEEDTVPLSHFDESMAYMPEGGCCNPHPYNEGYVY

In the case of ACAGCC, the binding signal [1] is reported as 1.04 fold enrichment (6-mer frequency, TF over GST control), the binding signal [2] is reported as 1.05 fold enrichment (6-mer frequency, TF over GST control) and the binding signal [3] is reported as 1.24 fold enrichment (6-mer frequency, TF over GST control). The binding signal [4] was 1.06 fold enrichment (6-mer frequency, TF over GST control), the binding signal [5] was 1.18 fold enrichment (6-mer frequency, TF over GST control) and the binding signal [6] was 1.04 fold enrichment (6-mer frequency, TF over GST control). For the same sequence, the binding signal [7] was 1.03 fold enrichment (6-mer frequency, TF over GST control), the binding signal [8] was 1.15 fold enrichment (6-mer frequency, TF over GST control) and the binding signal [9] was 1.04 fold enrichment (6-mer frequency, TF over GST control). For the same sequence, the binding signal [10] was 1.03 fold enrichment (6-mer frequency, TF over GST control).

From article PMC7862700, “An all-to-all approach to the identification of sequence-specific readers for epigenetic DNA modifications on cytosine”
